Rows were chosen to be rich in hits. Some 3.5% of all compounds tested hit in one or more screens of this group.
ANO1 block = TMEM16A chloride channel inhibitors, primary screen, cell-based, HTS; HEK293 TMEM16A/YFP iodide influx fluorescence, ionomycin; normalized B-score (activity score, 25-100; higher = stronger inhibition) at 10 µM; hit rate 1.2% among 310,000;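 active means ratio plate-corrected score three or more library SD toward inhibition, starting fluorescence score within five deviations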;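 further: score derived from kinetic fluorescence span divided by baseline fluorescence per well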
ANO1 activ = TMEM16A chloride channel activators or potentiators, primary screen, cell-based, HTS. Anoctamin-1 (Mus musculus), Q8BHY3. HEK293 TMEM16A/YFP-H148Q/I152L, iodide quench fluorescence; stronger effect = lower value. B-score at 10 µM. hit rate 0.3% among 340,000;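 active means fluorescence-ratio B-score plate-corrected deviation score at least 3 library SD below zero, with starting fluorescence score within 5 deviations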;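 further: channel opened by trigger with iodide after compound preincubation; score built on the fluorescence ratio of max minus min over baseline; more negative score means more quench and so TMEM16A activation or potentiation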
Kir21 inh = inhibitors of mouse Kir2.1 inward-rectifier potassium channel; Inward rectifier potassium channel 2 (Mus musculus), P35561; HEK293-Kir2.1, FluxOR thallium flux fluorescence; stronger effect = lower value; B-score at 10 µM; hit rate 0.85% among 310,000; AID 1672, 2009;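 active means fluorescence ratio B-score at or below minus 3 SD of library scores, with starting-brightness B-score within 2 SD, cut at about -4.2 in these data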;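 further: channel flux triggered by added potassium and thallium sulfate stimulus; B-score of peak minus minimum fluorescence over baseline after thallium stimulus; more negative B-score means stronger Kir2.1 block with less thallium influx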
Target sequence (P35561 whole entry, looked up): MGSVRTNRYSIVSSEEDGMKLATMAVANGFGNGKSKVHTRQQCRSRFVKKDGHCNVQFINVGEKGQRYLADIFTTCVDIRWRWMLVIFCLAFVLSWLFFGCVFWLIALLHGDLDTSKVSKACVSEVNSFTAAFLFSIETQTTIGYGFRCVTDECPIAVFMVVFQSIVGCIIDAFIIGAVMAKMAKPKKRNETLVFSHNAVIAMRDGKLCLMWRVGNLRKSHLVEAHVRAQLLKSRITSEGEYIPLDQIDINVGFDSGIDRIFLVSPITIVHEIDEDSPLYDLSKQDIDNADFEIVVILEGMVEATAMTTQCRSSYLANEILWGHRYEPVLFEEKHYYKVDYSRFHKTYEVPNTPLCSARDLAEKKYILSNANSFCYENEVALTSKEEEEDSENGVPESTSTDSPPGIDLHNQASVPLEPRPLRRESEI
KCNK3 inh = human KCNK3 channel inhibitors, primary screen, CHO cells, FluxOR thallium flux, B-score; B-score at 10 µM; hit rate 0.84% among 340,000; AID 602410, 2012; FluxOR fluorescence; stronger effect = lower value;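 active means B-score under library mean minus 4 SD, starting fluorescence ratio at most library mean plus 5 SD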;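 further: more negative B-score means stronger inhibition of thallium flux through KCNK3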
KCNK9 block = KCNK9 potassium channel inhibitors, primary screen, HEK293 cells, thallium flux | AID 488922, 2010 | hit rate 1.2% among 310,000 | B-score at 10 µM | FluxOR thallium flux fluorescence; stronger effect = lower value | Potassium channel subfamily K member 9 (Homo sapiens), Q9NPC2;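 active means ratio B-score over 3 SD below the library mean, with starting fluorescence within 5 SD of its mean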;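 further: negative B-score means less thallium flux so channel inhibition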
KCNK9 inh conf = KCNK9 potassium channel inhibitors, confirmation, HEK293 cells, thallium flux, duplicate. shares compounds with KCNK9 block. FluxOR thallium flux fluorescence. inhibition, % at 10 µM. hit rate 43% among 4,900;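 active means thallium signal inhibited by more than 5 SD of the compound-free buffer control wells, on both duplicate plates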;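 further: 0% = assay buffer control wells without compound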
Kir21 sel = mouse Kir2.1 channel inhibition, confirmation, selectivity assay for KCNK9 modulator project, cell-based, HEK293, thallium flux. shares compounds with KCNK9 block. Kir2.1 cells, FluxOR thallium flux fluorescence. inhibition, % at 10 µM. hit rate 4% among 4,900;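 active means thallium signal drop more than 5 SD beyond the mean of the no-compound control wells, seen in both duplicate plates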;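 further: signal is fluorescence rise after thallium addition divided by baseline fluorescence; plate controls were assay buffer only for no effect and full block by chlorpromazine control for full effect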
KCNK9 uninduced = thallium flux in non-induced HEK293 cells, confirmation, counter-screen for KCNK9 inhibitor project, cell-based, second counter screen, non-induced KCNK9-HEK293 | hit rate 40% among 4,900 | AID 492997, 2010 | FluxOR thallium flux | inhibition, % at 10 µM | shares compounds with KCNK9 block;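 active means thallium signal drop beyond 5 SD of the untreated control mean, on both duplicate plates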;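 further: plate controls were buffer only IC0 wells for no effect and SID17386958 at its maximal inhibitory level for full effect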
Starred values were filed as active, the others as inactive; i = inactive; nt = no result given.

SMILES	ANO1 block	ANO1 activ	Kir21 inh	KCNK3 inh	KCNK9 block	KCNK9 inh conf	Kir21 sel	KCNK9 uninduced
Cc1ccc(CNC(=O)C2CCCN(S(=O)(=O)N3CCC(C)CC3)C2)cc1 (configuration not stated)	i	i	-0.24	i	i	nt	nt	nt
CCOc1ccc(C(=O)Nc2ccc(Cc3ccncc3)cc2)cc1Br	i	i	1.22	i	i	i	i	i
Cc1cccc(N(Cc2ccccc2)C(=O)c2cc(S(=O)(=O)N3CCOCC3)ccc2Cl)c1	i	i	-1.45	i	i	i	i	i
COc1cc(C(=O)OCC(=O)N2CCC(Cc3ccccc3)CC2)cc(OC)c1OC	i	i	0.42	i	i	i	i	i
COc1ccc(CSc2nc(C)cc(C)c2C#N)cc1	i	i	-2.48	i	i	nt	nt	nt
COC(=O)c1cn(NC(=O)c2cccc(OC)c2)c(=O)c2ccccc12	i	i	2.62	i	i	nt	nt	nt
NC(=O)c1cc(S(=O)(=O)NC2CCCCC2)co1	i	i	0.73	i	i	nt	nt	nt
O=C(Nc1ccn(CCCNCc2ccc3c(c2)OCO3)c(=O)n1)OCc1ccccc1	nt	nt	nt	i	nt	nt	nt	nt
COC1CCCCC1Nc1cccc(SC)c1 (configuration not stated)	i	i	-0.28	i	i	i	i	i
COc1ccc(/C=C2\SC(=S)N(CCC(=O)Nc3ccccc3C(=O)O)C2=O)cc1	i	i	-0.16	i	i	i	i	i
O=C(NCc1ccccc1)C(=O)Nc1nccs1	i	i	-0.44	i	i	nt	nt	nt
Cc1cc(NC(=O)CSc2nc(C3CC3)nc3sc(C)c(C)c23)no1	i	i	0.37	i	i	nt	nt	nt
Cc1ccccc1OCC(=O)Nc1ccc2c(c1)C(=O)N(CCC(=O)O)C2=O	i	i	-1.79	i	i	nt	nt	nt
CC(C)(C)NC(=O)N1c2ccccc2Sc2ccccc21	i	i	-0.97	i	i	i	i	i
Fc1ccc2c(c1)C(c1ccncc1)=NNC(c1ccccc1)=N2	i	i	0.94	i	i	nt	nt	nt
CN1CCN(c2oc(-c3ccccc3)nc2S(=O)(=O)c2ccc(Br)cc2)CC1	i	i	0.66	i	i	nt	nt	nt
C(=N/Nc1nc(-c2ccccc2)cc(-c2ccccc2)n1)/c1cccnc1	i	i	0.69	i	i	i	i	i
COC(=O)c1cc(CN2CCN(c3ccccc3)CC2)ccc1O	i	i	-0.45	i	i	i	i	i
Clc1ccc(CO/N=C/c2c(-c3ccccc3)nc3n2CCS3)c(Cl)c1	i	i	-0.56	i	-9.74*	i	i	28.5%*
COc1cc(C(=O)N(CCc2ccccc2)C2=CC3CCC(C2)N3C)cc(OC)c1OC (configuration not stated)	i	i	-1.11	i	i	nt	nt	nt
OC(CSc1ccccc1Cl)CN1CCN(c2ccccc2F)CC1 (configuration not stated)	i	i	-0.07	i	i	i	i	i
Cn1cc(CN2CCCC(CO)(Cc3ccccc3)C2)c2ccccc21 (configuration not stated)	i	i	-1.71	i	i	i	i	28.5%*
C=C1[C@H]2O[C@H]2[C@@H](OC(C)=O)[C@@]2(C)[C@@H](OC(C)=O)C[C@@H](OC(C)=O)[C@@](C)(O)[C@@H]2[C@@H](OC(C)=O)[C@@]2(O)[C@@H](C)C(=O)O[C@H]2[C@H]1Cl	nt	nt	nt	i	nt	nt	nt	nt
CCOc1ncc(S(=O)(=O)N2CCN(CC)CC2)cc1C(=O)O	i	i	1.84	i	i	nt	nt	nt
COc1ccc(-c2nnc3sc(CN4C(=O)c5ccccc5C4=O)nn23)cc1	i	i	1.02	i	i	nt	nt	nt
SMILES	ANO1 block	ANO1 activ	Kir21 inh	KCNK3 inh	KCNK9 block	KCNK9 inh conf	Kir21 sel	KCNK9 uninduced
O=C(O)Cc1sc(N/N=C\c2ccncc2)nc1-c1ccccc1	i	i	0.14	i	-10.8*	25.0%*	i	i
O=C(c1cc(COc2c(F)cccc2F)on1)N1CCC(c2ccccc2F)C1 (configuration not stated)	i	i	0.05	i	i	i	i	i
COc1ccc(CC(=O)N/N=C(/C)c2ccco2)cc1	i	i	0.38	i	i	nt	nt	nt
CCN(CC)c1nc(C(N)=O)cc(-c2ccccc2)n1	i	i	-0.01	i	-8.53*	i	i	i
O=C(O)c1cccc(NC(=S)N/N=C/c2ccccc2OCc2cccc(Br)c2)c1	nt	i	-0.16	i	i	nt	nt	nt
Cc1cc(C)c(C(=O)C2OC(=O)C(C)(C)C(=O)C2(C)C)c(C)c1 (configuration not stated)	i	i	0.34	i	i	i	i	i
CCC(=NCCc1c(C)[nH]c2ccccc12)C1=C(O)CC(c2ccccc2)CC1=O (configuration not stated)	i	i	-0.65	i	i	i	i	i
Cn1nc(-c2ccccc2)c(-c2nc(-c3cccc(C(F)(F)F)c3)no2)c1Cl	i	i	-1.64	i	i	nt	nt	nt
O=C(CN1CCN(c2ccccc2)CC1)Nc1c(C(=O)C2CC2)oc2ccccc12	i	i	0.41	i	-10.5*	32.5%*	i	i
Cc1cccc(C)c1NC(=O)CNC(=O)c1c(-c2ccccc2)noc1C	nt	i	nt	i	nt	nt	nt	nt
COc1ccc(C(=O)OCC(=O)NCc2ccc3c(c2)OCO3)cc1S(=O)(=O)N1CCOCC1	nt	i	nt	i	nt	nt	nt	nt
Cc1nc(N2CCCCC2C)c2c(C)c(C(=O)Nc3ccccc3C(F)(F)F)sc2n1 (configuration not stated)	i	i	-0.97	i	-14.2*	55.0%*	i	42.5%*
O=C(CN1CCCC1)N1c2ccccc2Sc2ccc(C(F)(F)F)cc21	i	i	-1.23	i	i	nt	nt	nt
O=c1c2c3c(sc2nc(N2CCNCC2)n1CCc1ccccc1)CCCCC3	i	i	-0.75	i	i	nt	nt	nt
c1ccc(Cc2nnc(Sc3ccccc3)c3ccccc23)cc1	i	i	-0.31	i	-8.53*	46.0%*	i	37.0%*

Screening results from PubChem BioAssay.
